Measurements as given in PubChem BioAssay (EPA / NIEHS).
Activity calls are given as the source filed them. The calls were made as follows: active = hit-call score of the fitted dose curve at least 0.9, where 1 is the maximum; inactive = score below 0.9.

Legend:
[1] = read-out: Cyclin D2 (CCND2), CCND2 (gene 894); test: LTEA_HepaRG_CCND2: Life Technologies and Expression Analysis (LTEA) Assay for Cyclin D2 (CCND2) using HepaRG (AID 2283449); conditions: mRNA level, 48 h; actives raise or lower the signal;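 also: CCND2 transcript measured by TaqMan qRT-PCR and normalised to three housekeeping genes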
Method in brief: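 Chemicals in 0.5% DMSO, eight half-log concentrations from 100 uM top, were applied in duplicate for 48 h to human HepaRG cells in serum-free induction medium. CCND2 mRNA by TaqMan qRT-PCR, normalised to ACTB/GAPDH/POLR2A; bidirectional fit versus DMSO.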

[2] = read-out: Cyclin Dependent Kinase Inhibitor 1A (CDKN1A), CDKN1A (gene 1026); test: LTEA_HepaRG_CDKN1A: Life Technologies and Expression Analysis (LTEA) Assay for Cyclin Dependent Kinase Inhibitor 1A (CDKN1A) using HepaRG (AID 2283450); conditions: mRNA level, 48 h; actives raise or lower the signal
Method in brief: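 Gain or loss of CDKN1A transcript is scored by bidirectional fitting against 0.5% DMSO vehicle. Human HepaRG cultures receive chemicals for 48 h across an 8-point series peaking at 100 uM; expression comes from qRT-PCR.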

[3] = read-out: Cyclin D1 (CCND1), CCND1 (gene 595); test: LTEA_HepaRG_CCND1: Life Technologies and Expression Analysis (LTEA) Assay for Cyclin D1 (CCND1) using HepaRG (AID 2283451); conditions: mRNA level, 48 h; actives raise or lower the signal;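 as to AC50: TaqMan qRT-PCR transcript level normalised to ACTB GAPDH and POLR2A housekeeping genes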
Method in brief: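 Expression change is measured by qRT-PCR in HepaRG cells after 48 h treatment across eight concentrations topping at 100 uM, with duplicate wells and DMSO (0.5%) serving as baseline for bidirectional fitting.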

[4] = read-out: catalase (CAT), CAT (gene 847); test: LTEA_HepaRG_CAT: Life Technologies and Expression Analysis (LTEA) Assay for catalase (CAT) using HepaRG (AID 2283452); conditions: mRNA level, 48 h; actives raise or lower the signal;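 as to AC50: TaqMan qRT-PCR signal normalized to ACTB GAPDH and POLR2A housekeeping genes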
Method in brief: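 HepaRG cells in serum-free induction medium, 0.5% DMSO vehicle, exposed 48 h in duplicate over 8 half-log concentrations from 100 uM. CAT mRNA measured by qRT-PCR, normalized to ACTB, GAPDH, POLR2A; bidirectional fit versus DMSO.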

[5] = read-out: Cytochrome P450 (CYP1A1), CYP1A1 (gene 1543); test: LTEA_HepaRG_CYP1A1: Life Technologies and Expression Analysis (LTEA) Assay for Cytochrome P450 (CYP1A1) using HepaRG (AID 2283454); conditions: mRNA level, 48 h; actives raise or lower the signal
Method in brief: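 Using HepaRG cultures with 0.5% DMSO as vehicle, eight-concentration exposures (max 100 uM) lasted 48 h. Transcript levels were measured by TaqMan qRT-PCR and normalized to ACTB, GAPDH and POLR2A.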

[6] = read-out: CFLAR gene, CFLAR (gene 8837); test: LTEA_HepaRG_CFLAR: Life Technologies and Expression Analysis (LTEA) Assay for CFLAR gene using HepaRG (AID 2283455); conditions: mRNA level, 48 h; actives raise or lower the signal
Method in brief: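 Differentiated HepaRG cells in serum-free induction medium were exposed 48 h in duplicate to eight half-log concentrations up to 100 uM in 0.5% DMSO; mRNA measured by TaqMan qRT-PCR, normalized to ACTB, GAPDH, POLR2A; bidirectional fitting versus DMSO.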

[7] = read-out: Forkhead box O1 (FOXO1), FOXO1 (gene 2308); test: LTEA_HepaRG_FOXO1: Life Technologies and Expression Analysis (LTEA) Assay for Forkhead box O1 (FOXO1) using HepaRG (AID 2283456); conditions: mRNA level, 48 h; actives raise or lower the signal
Method in brief: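 Differentiated HepaRG cells, in serum-free induction medium with 0.5% DMSO, exposed 48 h in duplicate to 8-point half-log series from 100 uM. FOXO1 mRNA measured by TaqMan qRT-PCR, normalized to ACTB, GAPDH, POLR2A; bidirectional fit versus DMSO.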

[8] = read-out: growth arrest and DNA damage 45 (GADD45A), GADD45A (gene 1647); test: LTEA_HepaRG_GADD45A: Life Technologies and Expression Analysis (LTEA) Assay for growth arrest and DNA damage 45 (GADD45A) using HepaRG (AID 2283458); conditions: mRNA level, 48 h; actives raise or lower the signal
Method in brief: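 Differentiated HepaRG cells were exposed in duplicate for 48 h in serum-free induction medium to 8-point half-log concentrations up to 100 uM in 0.5% DMSO. GADD45A mRNA was measured by TaqMan qRT-PCR, normalized to ACTB, GAPDH and POLR2A, with bidirectional fitting versus DMSO.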

[9] = read-out: Forkhead box O3 (FOXO3), FOXO3 (gene 2309); test: LTEA_HepaRG_FOXO3: Life Technologies and Expression Analysis (LTEA) Assay for Forkhead box O3 (FOXO3) using HepaRG (AID 2283459); conditions: mRNA level, 48 h; actives raise or lower the signal
Method in brief: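 Differentiated human HepaRG cells, 48 h post-plating, exposed in duplicate for 48 h in serum-free induction medium; 8-point half-log series from 100 uM in 0.5% DMSO. FOXO3 mRNA by TaqMan qRT-PCR, normalized to ACTB/GAPDH/POLR2A; bidirectional fit versus DMSO.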

[10] = read-out: ABC Transporter (ABCB1), ABCB1 (gene 5243); test: LTEA_HepaRG_ABCB1: Life Technologies and Expression Analysis (LTEA) Assay for ABC Transporter (ABCB1) using HepaRG (AID 2283460); conditions: mRNA level, 48 h; actives raise or lower the signal
Method in brief: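 HepaRG cells exposed in duplicate for 48 h in serum-free induction medium to eight half-log concentrations up to 100 uM in 0.5% DMSO. ABCB1 mRNA quantified by qRT-PCR, normalised to ACTB, GAPDH and POLR2A; fitted bidirectionally versus DMSO.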

[11] = read-out: growth arrest and DNA damage 45 (GADD45B), GADD45B (gene 4616); test: LTEA_HepaRG_GADD45B: Life Technologies and Expression Analysis (LTEA) Assay for growth arrest and DNA damage 45 (GADD45B) using HepaRG (AID 2283461); conditions: mRNA level, 48 h; actives raise or lower the signal
Method in brief: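 Human HepaRG monolayers receive chemicals for 48 h at eight half-log concentrations, highest 100 uM, in 0.5% DMSO. Expression is measured by TaqMan qRT-PCR and normalized to ACTB, GAPDH and POLR2A.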

[12] = read-out: ABC Transporter (ABCB11), ABCB11 (gene 8647); test: LTEA_HepaRG_ABCB11: Life Technologies and Expression Analysis (LTEA) Assay for ABC Transporter (ABCB11) using HepaRG (AID 2283463); conditions: mRNA level, 48 h; actives raise or lower the signal
Method in brief: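 Differentiated human HepaRG cells in serum-free induction medium, dosed in duplicate for 48 h. Eight-point half-log series from 100 uM in 0.5% DMSO; ABCB11 mRNA by qRT-PCR, normalized to ACTB, GAPDH, POLR2A, fitted bidirectionally versus DMSO.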

[13] = read-out: ABC Transporter (ABCC2), ABCC2 (gene 1244); test: LTEA_HepaRG_ABCC2: Life Technologies and Expression Analysis (LTEA) Assay for ABC Transporter (ABCC2) using HepaRG (AID 2283464); conditions: mRNA level, 48 h; actives raise or lower the signal
Method in brief: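 After plating and 48 h culture, HepaRG medium is replaced with serum-free induction medium and chemicals are added (8 concentrations, max 100 uM, 0.5% DMSO) for 48 h. Total RNA then undergoes qRT-PCR for ABCC2 with housekeeping normalization.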

[14] = read-out: Broad substrate specificity ATP-binding cassette transporter ABCG2 (Homo sapiens) (UniProt Q9UNQ0); test: LTEA_HepaRG_ABCG2: Life Technologies and Expression Analysis (LTEA) Assay for ABC Transporter (ABCG2) using HepaRG (AID 2283465); conditions: mRNA level, 48 h; actives raise or lower the signal
Method in brief: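 Differentiated HepaRG cells were exposed for 48 h in serum-free induction medium to 8 half-log concentrations, top 100 uM, in 0.5% DMSO. ABCG2 mRNA was measured by qRT-PCR, normalized to ACTB, GAPDH and POLR2A, with bidirectional fitting versus DMSO.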

[15] = read-out: ATP-citrate lyase (ACLY), ACLY (gene 47); test: LTEA_HepaRG_ACLY: Life Technologies and Expression Analysis (LTEA) Assay for ATP-citrate lyase (ACLY) using HepaRG (AID 2283466); conditions: mRNA level, 48 h; actives raise or lower the signal
Method in brief: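 Differentiated HepaRG cells exposed 48 h in serum-free induction medium to eight half-log concentrations up to 100 uM in 0.5% DMSO, duplicates. Transcript measured by Fluidigm TaqMan qRT-PCR, normalized to ACTB, GAPDH, POLR2A; bidirectional fit versus DMSO.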

[16] = read-out: Peroxisomal acyl-coenzyme A oxidase 1 (ACOX1) gene, ACOX1 (gene 51); test: LTEA_HepaRG_ACOX1: Life Technologies and Expression Analysis (LTEA) Assay for Peroxisomal acyl-coenzyme A oxidase 1 (ACOX1) gene using HepaRG (AID 2283467); conditions: mRNA level, 48 h; actives raise or lower the signal
Method in brief: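 HepaRG cells, plated 48 h then switched to serum-free induction medium, were exposed in duplicate for 48 h to 8-point half-log concentrations up to 100 uM in 0.5% DMSO. ACOX1 mRNA was measured by qRT-PCR, normalized to ACTB/GAPDH/POLR2A, and fitted bidirectionally versus DMSO.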

[17] = read-out: Alkaline Phosphatase, Placental (ALPP) gene, ALPP (gene 250); test: LTEA_HepaRG_ALPP: Life Technologies and Expression Analysis (LTEA) Assay for Alkaline Phosphatase, Placental (ALPP) gene using HepaRG (AID 2283468); conditions: mRNA level, 48 h; actives raise or lower the signal
Method in brief: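 Using human liver HepaRG cells, chemicals are tested in duplicate over 48 h at half-log concentrations topping at 100 uM; phenobarbital 1 mM serves as induction control. ALPP mRNA change by qRT-PCR, bidirectional fit against vehicle.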

[18] = read-out: Bcl-2 (BAD) gene, BAD (gene 572); test: LTEA_HepaRG_BAD: Life Technologies and Expression Analysis (LTEA) Assay for Bcl-2 (BAD) gene using HepaRG (AID 2283469); conditions: mRNA level, 48 h; actives raise or lower the signal
Method in brief: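 Differentiated HepaRG cells were exposed in duplicate in 0.5% DMSO for 48 h to eight-point half-log concentrations up to 100 uM. BAD mRNA was measured by Fluidigm TaqMan qRT-PCR, normalized to ACTB, GAPDH and POLR2A, and fitted bidirectionally against DMSO.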

[19] = read-out: adenosine kinase (ADK) gene, ADK (gene 132); test: LTEA_HepaRG_ADK: Life Technologies and Expression Analysis (LTEA) Assay for adenosine kinase (ADK) gene using HepaRG (AID 2283471); conditions: mRNA level, 48 h; actives raise or lower the signal
Method in brief: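 Differentiated HepaRG cells dosed 48 h in serum-free induction medium, 0.5% DMSO vehicle, eight half-log concentrations from 100 uM, in duplicate. ADK mRNA by TaqMan qRT-PCR normalised to ACTB, GAPDH, POLR2A; bidirectional fit versus DMSO.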

[20] = CEETOX_H295R_TESTO: CeeTox H295R High-throughput Steroidogenesis Assay for Testosterone (TESTO) (AID 2283457); conditions: actives raise or lower the signal
Method in brief: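 Steroidogenesis in H295R cells following OECD 456 with minor changes; 48 h exposure. Medium testosterone by HPLC-MS/MS, DMSO as baseline, with MTT viability run in parallel.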

Measured: AC50

Sequence of Broad substrate specificity ATP-binding cassette transporter ABCG2 (Homo sapiens) (Q9UNQ0 whole entry, looked up): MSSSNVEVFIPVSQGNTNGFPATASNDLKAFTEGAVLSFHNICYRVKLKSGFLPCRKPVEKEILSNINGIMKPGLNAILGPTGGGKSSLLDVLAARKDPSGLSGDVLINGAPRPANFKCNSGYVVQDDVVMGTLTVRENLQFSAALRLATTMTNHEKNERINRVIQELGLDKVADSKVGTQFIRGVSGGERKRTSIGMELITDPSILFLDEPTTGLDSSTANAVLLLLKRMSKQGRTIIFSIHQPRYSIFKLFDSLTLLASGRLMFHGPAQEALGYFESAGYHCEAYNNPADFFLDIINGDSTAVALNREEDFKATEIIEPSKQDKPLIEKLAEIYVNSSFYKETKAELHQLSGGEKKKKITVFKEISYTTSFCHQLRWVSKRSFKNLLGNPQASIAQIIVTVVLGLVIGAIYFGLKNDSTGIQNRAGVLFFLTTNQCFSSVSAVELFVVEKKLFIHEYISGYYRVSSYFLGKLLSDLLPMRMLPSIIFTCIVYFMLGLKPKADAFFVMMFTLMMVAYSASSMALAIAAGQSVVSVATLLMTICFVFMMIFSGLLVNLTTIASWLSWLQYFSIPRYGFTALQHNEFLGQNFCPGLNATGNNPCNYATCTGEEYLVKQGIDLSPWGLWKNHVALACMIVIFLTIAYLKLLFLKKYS

CCC(C)(C)c1ccc(O)c(C(C)(C)CC)c1
active: [5] 74 µM
not listed: [20]
inactive: all other assays above

CCC(=O)C(CC(C)N(C)C)(c1ccccc1)c1ccccc1 (configuration not stated)
active: [5] 55.3 µM
not listed: [20]
inactive: all other assays above

COP(=O)(OC)O/C(=C\Cl)c1cc(Cl)c(Cl)cc1Cl
inactive: [20]

O=C1C2(Cl)C3(Cl)C4(Cl)C(Cl)(Cl)C5(Cl)C3(Cl)C1(Cl)C5(Cl)C24Cl (configuration not stated)
active: [1] 91.9 µM | [2] 93 µM | [3] 92.9 µM | [4] 93.5 µM | [7] 93.5 µM | [9] 93.2 µM | [10] 91.8 µM | [11] 93 µM | [13] 93.6 µM | [14] 15.8 µM | [15] 93.1 µM | [16] 0.0893 µM | [17] 26.7 µM
inactive: [5] | [6] | [8] | [12] | [18] | [19]

CC(=O)[O][Hg][c]1ccccc1
active: [2] 0.174 µM | [3] 3.75 µM | [4] 13.3 µM | [6] 16.8 µM | [7] 12.9 µM | [8] 16.3 µM | [9] 14.5 µM | [10] 24.1 µM | [12] 1.22 µM | [13] 27.2 µM | [15] 23.3 µM | [16] 15.2 µM | [17] 0.646 µM | [18] 12.7 µM | [19] 31.5 µM
inactive: [5] | [11] | [14]

Cn1sc(Cl)cc1=O
not listed: [20]
inactive: all other assays above

CC(C)(c1ccccc1)c1ccc(O)c(C(C)(C)c2ccccc2)c1
active: [4] 60.7 µM | [5] 35.8 µM | [10] 22.1 µM | [12] 43.1 µM | [13] 12.7 µM | [14] 36.2 µM | [16] 50 µM
not listed: [20]
inactive: all other assays above

CC(C)(C)c1cc(O)ccc1O
not listed: [20]
inactive: all other assays above

ClC1(Cl)C2(Cl)C3(Cl)C4(Cl)C(Cl)(Cl)C5(Cl)C3(Cl)C1(Cl)C5(Cl)C24Cl (configuration not stated)
active: [5] 23.3 µM | [15] 5.15 µM
not listed: [20]
inactive: all other assays above
